Screening data from PubChem.
Hsp70 act: Hsp70 transcriptional activators, primary screen, cell-based, HeLa, Hsp70 promoter luciferase, luminescence, 10 µM | HeLa Hsp70 promoter luciferase reporter; scaled: vehicle 0, proteasome-inhibitor control 100% | activation, % at 10 µM | 0.04% of 200,000 active;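 active means activation above the mean across all tested compounds plus 3 SD, cutoff set per campaign, cut at about 5.5% in these data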;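 further: 100% = MG132 at 30 µM as the positive control and 0% = DMSO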
S1P4 antagonist: S1P4 receptor antagonists, primary screen, cell-based. Sphingosine 1-phosphate receptor 4 (Homo sapiens), O95977. S1P4-expressing cells, antagonist mode, reporter read-out. inhibition, % at 4.98 µM. 0.26% of 220,000 active. AID 1510, 2009; in the data active means inhibition above about 29%;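 further: 0% = wells stimulated with agonist and 100% = vehicle wells without agonist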
Target sequence (O95977 whole entry, looked up): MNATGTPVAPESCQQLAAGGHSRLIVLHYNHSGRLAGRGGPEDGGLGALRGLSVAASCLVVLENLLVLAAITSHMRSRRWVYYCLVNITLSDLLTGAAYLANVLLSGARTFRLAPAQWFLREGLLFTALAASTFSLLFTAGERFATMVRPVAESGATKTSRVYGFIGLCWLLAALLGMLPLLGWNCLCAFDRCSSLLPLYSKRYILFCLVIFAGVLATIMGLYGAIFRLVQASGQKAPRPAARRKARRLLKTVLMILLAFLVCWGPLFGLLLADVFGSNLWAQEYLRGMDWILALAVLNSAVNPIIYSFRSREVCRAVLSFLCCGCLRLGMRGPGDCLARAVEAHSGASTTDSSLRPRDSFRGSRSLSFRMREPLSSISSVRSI
S1P4 agonist: S1P4 receptor agonists, primary screen, cell-based; 0.35% of 220,000 active; activation, % at 4.98 µM; Sphingosine 1-phosphate receptor 4 (Homo sapiens), O95977; AID 1509, 2009; S1P4-expressing cell line, agonist reporter assay; in the data active means activation above about 11%;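 further: 0% = DMSO vehicle and 100% = reference agonist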
CHOP inhibitor: inhibitors of CHOP promoter induction, primary screen, cell-based, unfolded protein response, luciferase reporter. CHO-K1 CHOP-promoter luciferase, tunicamycin-induced, 15-18 h. inhibition, % at 10 µM. 3.8% of 220,000 active. AID 2732, 2010;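 active means compounds that reduced the stress-induced luciferase reporter signal by more than about 70% of percent inhibition, limit read from the data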;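 further: 0% = tunicamycin plus vehicle and 100% = wells without tunicamycin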
Numbers without * were called inactive; / = no result shown. An excerpt weighted towards active compounds, which were near 4.2% of everything screened.

SMILES | Hsp70 act | S1P4 antagonist | S1P4 agonist | CHOP inhibitor
COc1ccc(CN2CCN(C(=O)c3cccs3)CC2)cc1 | -0.1 | -10.5 | 0.8 | 10.3
CCN(CCCNC(=O)CN1C(=O)COc2ccccc21)c1ccccc1 | -0.2 | -5.6 | 0.0 | -2.3
COc1cc(CNCc2ccccn2)ccc1OCc1ccc(Cl)c(Cl)c1 | -0.2 | -9.2 | 0.8 | 23.3
COC(=O)/C=c1/s/c(=C(\C#N)C(=O)NCc2ccco2)n(-c2ccc(C)cc2)c1=O | -0.1 | -1.0 | 0.5 | -34.8
Cc1cc(NC(=O)CSc2nc(N)c(NC(=O)c3ccccc3)c(=O)[nH]2)no1 | -0.2 | 7.3 | -0.4 | 5.6
Cc1ccc(-c2[nH]c3ccccc3c2C(C[N+](=O)[O-])c2ccco2)cc1 (stereo unspecified) | -0.1 | 5.7 | 3.0 | 88.7*
CCN(CCCNC(=O)CN1C(=O)COc2ccccc21)c1cccc(C)c1 | -0.2 | -4.4 | -0.6 | 86.5*
OCC(Cc1ccccc1)Nc1c2ccccc2nc2ccccc12 (stereo unspecified) | -0.2 | -23.1 | 3.6 | -31.1
Cc1ccc(NC(=O)c2c(C(F)(F)F)nn(C)c2SCc2cccc(C(F)(F)F)c2)cc1C | -0.2 | -27.0 | -0.9 | 59.0
Nc1c(C(=O)NCC2CCCO2)c2nc3ccccc3nc2n1-c1ccccc1 (stereo unspecified) | -0.3 | 4.6 | 2.7 | 47.7
COc1ccc2nc(NC(=O)c3ccc4ncsc4c3)sc2c1 | 0.3 | -22.6 | -1.6 | 90.8*
O=C(O)CCc1ccccc1OC(=O)c1ccccc1 | / | 8.9 | 0.3 | -7.2
CCOC(=O)C1CCCN(C(=O)C2c3ccccc3Oc3ccccc32)C1 (stereo unspecified) | -0.3 | 0.7 | 2.5 | 76.3*
O=C(CSCc1ccc(Cl)cc1)N/N=C/c1ccc(Cl)cc1Cl | -0.1 | 4.4 | -2.9 | 91.1*
Cc1ccc(NCc2ccccc2O)c(C)c1 | -0.2 | -18.8 | 0.0 | 3.2
Cc1cc2ncn(C(=O)c3c(-c4ccccc4)noc3C)c2cc1C | -0.3 | -7.5 | -0.5 | 72.5*
Cc1ccccc1-c1nnc(NC(=O)CSc2nc3ccccc3s2)s1 | 0.0 | 7.7 | -0.3 | 3.9
COc1cccc(NC(=O)CN(c2ccc3c(c2)OCO3)S(C)(=O)=O)c1 | -0.3 | -13.1 | 0.8 | 2.9
CCOc1cc(C)c(Cl)cc1S(=O)(=O)N(CC)CC | -0.1 | -8.6 | 0.5 | 34.3
Cc1nc(N2CCCCC2C)c2c(C)c(C(=O)Nc3cccc(C(F)(F)F)c3)sc2n1 (stereo unspecified) | 0.1 | -2.3 | -0.5 | 79.6*
O=C(O)c1cc(S(=O)(=O)O)ccc1O | -0.3 | -18.1 | -0.4 | 21.8
O=C(NCCN1CCc2ccccc2C1)C1CC(=O)N(C2CCCC2)C1 (stereo unspecified) | -0.2 | -5.6 | -1.7 | 88.6*
Cc1cccc(-n2ncc3c(NC4CCCCC4)ncnc32)c1 | -0.2 | -91.8 | 1.5 | 66.8
COc1ccc(-c2ccnc(-c3ccc(OCCCF)cc3)n2)cc1 | 0.0 | -8.7 | -2.2 | 71.4*
c1ccc(OCCOCCN2CCN(C(c3ccccc3)c3ccccc3)CC2)cc1 | -0.1 | -2.5 | -0.2 | 72.8*
SMILES | Hsp70 act | S1P4 antagonist | S1P4 agonist | CHOP inhibitor
CC(/C=N/NC(=O)Cn1nccc1C)=C\c1ccc(C(C)C)cc1 | -0.1 | -12.2 | 2.0 | 76.3*
CC(NC(=O)CCc1nnc(-c2ccc(-c3ccccc3)cc2)o1)c1nccs1 (stereo unspecified) | -0.3 | -0.3 | -0.8 | 63.9
Cc1cc(C)c(NC(=O)Nc2ccccc2C)c(Cl)c1 | -0.2 | -35.9 | 1.6 | 60.3
CSc1ccccc1NC(=O)CN(C)Cc1ccc(Br)cc1 | -0.1 | 1.1 | -0.3 | 80.3*
CC(C)Cn1c(N)c(C(=O)COC(=O)c2ccc(O)cc2)c(=O)n(C)c1=O | -0.4 | -21.2 | 0.3 | 28.7
Cc1ccccc1OCC(O)CN1CCN(CC(O)COc2ccccc2C)CC1 (stereo unspecified) | 0.0 | -2.8 | 1.7 | 2.3
c1ccc(CC2CCN(c3ncnc4sccc34)CC2)cc1 | -0.3 | -31.8 | -0.8 | 73.7*
CCC1=Nc2cc(C(=O)NCC3CCCO3)ccc2Sc2ccc(Br)cc21 (stereo unspecified) | -0.3 | 7.3 | 1.5 | 25.2
COc1ccc2[nH]c(=O)c(C(c3nnnn3C3CCCC3)N(C)C3CCCCC3)cc2c1 (stereo unspecified) | 0.0 | -5.5 | 0.1 | 75.1*
COc1ccccc1NS(=O)(=O)c1ccc(OC)c([N+](=O)[O-])c1 | 0.0 | 0.2 | 2.6 | 5.4
CCn1c(SCc2nc3scc(-c4ccccc4)c3c(=O)[nH]2)nnc1-c1ccc(Cl)cc1 | -0.2 | -9.7 | 1.2 | 92.6*
N#C/C(=C\C=C\c1ccccc1)C(=O)Nc1ccccc1 | 0.1 | 9.5 | 2.6 | 73.4*
COc1cccc(-c2cc(C(=O)Nc3c(C)nn(Cc4ccccc4C)c3C)no2)c1 | 0.5 | 1.4 | 0.7 | 70.4*
Fc1cccc(F)c1/C=N/N1CCOCC1 | -0.1 | -10.1 | 1.3 | -12.6
COc1ccc(NC(=O)N(CCCN(C)C)Cc2cc3cc(OC)ccc3[nH]c2=O)cc1 | -0.1 | -1.0 | 2.6 | 2.6
CC1CCN(S(=O)(=O)c2ccc(Cl)cc2)CC1 | -0.1 | -6.3 | -0.9 | 64.0
O=C(CSc1nc(C2CC2)nc2ccccc12)N1CCc2ccccc2C1 | -0.4 | 3.6 | 0.8 | 74.5*
CC1(C)CC(=NOC(=O)c2ccccc2)CC(C)(C)N1 | -0.1 | -11.1 | 0.9 | 5.4
CCOc1ccccc1NC(=O)C(=O)/C=C(\O)c1cc(OC)ccc1OC | 0.2 | 18.2 | 0.2 | 95.3*
Cc1ccsc1/C=N/NC(=O)CSCc1ccc(Cl)cc1 | -0.2 | 4.2 | -2.1 | 92.1*
COc1cc(/C=C/c2ccc3c([N+](=O)[O-])cccc3n2)ccc1OCC(=O)O | / | 0.7 | 0.9 | -2.5
CC1(C)Cc2c(ccc3ccccc23)/C(=C/C#N)N1 | -0.3 | -21.6 | -0.1 | 71.4*
O=C1CC(c2ccco2)Cc2nc(Nc3ccc(F)cc3)ncc21 (stereo unspecified) | -0.3 | 1.2 | -1.7 | 49.4
O=C(COC(=O)c1cc(-c2ccc(Cl)s2)nc2ccccc12)NCc1ccco1 | -0.2 | 6.2 | 1.8 | 81.4*
COc1ccc(S(=O)(=O)n2nc(OC(=O)C3CCCCC3)cc2N)cc1 | 0.0 | 2.4 | 0.6 | 73.8*
SMILES | Hsp70 act | S1P4 antagonist | S1P4 agonist | CHOP inhibitor
Cc1ccc(C2OCC3(CO2)COC(c2ccc(C)cc2)OC3)cc1 (stereo unspecified) | -0.3 | -6.7 | 0.8 | 80.5*
Cc1cc([N+](=O)[O-])nn1CCCC(=O)Nc1cc(Oc2ccc(F)cc2)cc([N+](=O)[O-])c1 | -0.1 | 6.3 | 2.7 | 70.2*
CC(C)(C)c1ccc(CSc2nnc(-c3ccccn3)n2Cc2ccco2)cc1 | 0.0 | -3.2 | 0.0 | 93.8*
COc1cccc(C(CC(=O)Nc2cccc3ccccc23)NC(=O)c2ccccc2)c1 (stereo unspecified) | -0.3 | -14.8 | -0.3 | 84.2*
O=C(c1cc(NC(=O)C23CC4CC(CC(C4)C2)C3)cc(NC(=O)C23CC4CC(CC(C4)C2)C3)c1)N1CCCCC1 | -0.3 | -4.8 | 2.5 | 70.8*
O=[N+]([O-])c1ccccc1N/N=C\c1ccccc1Cl | 0.3 | -35.6 | -1.0 | -1.1
